# Screening data deposited in PubChem by National Center for Advancing Translational Sciences (NCATS).
# Shown are actives, neighbours in structure and some others; about 3.3% of the full set was active somewhere.
# AmpC no deterg = qHTS Inhibitors of AmpC Beta-Lactamase (assay without detergent); AmpC nitrocefin hydrolysis, absorbance 480 nm, 0.0001% Triton; Potency, µM (series often up to 57.1 µM), without a hit: at the top dose activity change, negative = inhibition, most hits filed as inhibitors; 330,000 tested, 0.52% active; AID 485341, 2010;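 further: plate controls were no compound for no effect and no enzyme for full effect; nearly all actives have a fitted effect of over 20% in size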
# Target sequence (P00811 whole entry, looked up): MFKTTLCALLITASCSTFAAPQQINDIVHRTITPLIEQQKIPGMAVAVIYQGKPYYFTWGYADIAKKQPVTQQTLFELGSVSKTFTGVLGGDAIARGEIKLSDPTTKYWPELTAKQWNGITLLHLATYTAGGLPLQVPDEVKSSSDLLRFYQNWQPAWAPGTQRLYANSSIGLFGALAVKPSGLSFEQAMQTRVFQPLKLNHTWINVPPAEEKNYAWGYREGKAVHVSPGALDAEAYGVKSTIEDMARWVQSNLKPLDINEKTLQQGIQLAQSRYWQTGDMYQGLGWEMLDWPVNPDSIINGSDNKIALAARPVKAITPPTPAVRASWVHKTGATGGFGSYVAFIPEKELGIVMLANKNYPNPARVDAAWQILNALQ
#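 20 mM phosphate pH 7.0 + 0.01% (detergent screen) or 0.0001% Triton X-100; 5.3 nM AmpC reagent; cpd preinc 15 min RT; nitrocefin (800 uM stock) to start; A480 q20 s × 4 min; Activity was normalised to no-enzyme and no-compound control wells.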
# Sm TGR inh = qHTS Assay for the Inhibitors of Schistosoma Mansoni Peroxiredoxins; Schistosoma mansoni thioredoxin glutathione reductase (TGR), Q962Y6; purified TGR, DTNB reduction, TNB absorbance 405 nm; Potency, µM (doses to about 114 µM), for inactives: at the highest dose activity change, negative = inhibition, actives largely listed as inhibitors; 360,000 tested, 3% active; AID 485364, 2010; further: nearly all actives have a fitted effect of over 60% in size
#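 TGR 20 nM + NADPH 100 uM (dispensed conc.), cpd preinc 15 min RT; start with NADPH (500 uM addition) then DTNB (15 mM addition). Kinetic TNB absorbance, 405 nm filter. Four-parameter Hill fit across titration.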
# AmpC detergent = qHTS Inhibitors of AmpC Beta-Lactamase (assay with detergent) | P00811 | AmpC hydrolysis of nitrocefin, absorbance 480 nm, 0.01% Triton | Potency, µM (series often up to 114 µM), inactives show top-dose activity change, negative = inhibition, hits mostly inhibitors | 370,000 tested, 0.041% active;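 further: 0% = no-compound wells and -100% = no-enzyme wells; nearly all actives have a fitted effect of over 25% in size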
#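 AmpC (5.3 nM in the dispensed reagent) in 20 mM phosphate pH 7.0 with 0.01% (detergent screen) or 0.0001% Triton X-100 was preincubated with compounds for 15 min at room temperature. Nitrocefin was then added from an 800 uM solution, and hydrolysis was followed at 480 nm.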
# Starred values were filed as active, the others as inactive; ? = inconclusive; . = no result given; [ ] = remark or other dose. The call rests on the fitted dose curve; in most records, active means well fitted curve in the direction sought with a large enough effect; inconclusive means small, poorly fitted or top-dose-only effect, or another doubt; inactive means no such curve, though single readings can be large; an effect the other way counts as inactive or inconclusive. Unless noted, on the % scale 0 is the no-effect control and ±100 the full control effect; potency means the concentration at half of the fitted maximal effect.
SMILES,AmpC no deterg,Sm TGR inh,AmpC detergent
O=C(/C=C/c1ccco1)N(Cc1ccc(F)cc1)C1CCS(=O)(=O)C1 (configuration not stated),6.9%,7.94µM*,-5.5%
CCn1c(SCC(=O)NNC(=O)c2ccccc2)nnc1-c1ccco1,-12.6%,-3.4%,4.1%
CCn1c(=O)c2cc(C(=O)N(C)c3cc(C)ccc3C)sc2c2ccccc21,.,-0.2%,-4.8%
CC(C)N(C1=CC(=O)OC12CCCCC2)C(C)C,-1.6%,11.2%,-0.4%
COc1ccc(S(=O)(=O)NCC(c2ccco2)N2CCN(c3ccccc3F)CC2)cc1C (configuration not stated),.,4.2%,3.5%
CN(c1ccccc1)c1nc(N)c(C#N)c(CC#N)c1C#N,-32.3%,-17.5%,-11.5%
COc1cc(NC(=O)c2cc3ccccc3cc2O)c(OC)cc1Cl,3.55µM*,-12.9%,-5.4%
Cc1cc(C(=O)O)ccc1-c1ccc(/C=C2\SC(=O)N(CC(=O)Nc3ccc4c(c3)OCO4)C2=O)o1,-46.1%,?,-12.6%
CCCCN(CCCC)CCCNC(=O)c1ccc2nc(N3CCCCC3)sc2c1,.,28.2µM*,9.8%
Cc1cc(NC(=O)C(C)SCC(=O)Nc2cc(C(F)(F)F)ccc2N2CCCCC2)no1 (configuration not stated),31.6µM*,4.2%,4.2%
O=C(CCNc1ccc(F)cc1)c1cc2ccccc2o1,-38.9%,0.316µM*,-4.2%
COCCn1c(C)cc(O)c(C(c2ccc(Cl)cc2)N2CCN(c3ccccc3)CC2)c1=O (configuration not stated),.,2.82µM*,5.8%
CCN1CCc2nc(N)oc2CC1,-16.1%,5.62µM*,0.1%
CCOc1ccc(C(=O)/C=C/c2ccc(OC)c(OC)c2)cc1,65.7%,.,-3.7%
COCCN=c1scc(-c2cccs2)n1/N=C/c1ccc(O)c(O)c1O,-22.2%,39.8µM*,4.5%
COC(=O)c1c(C)sc(-c2c(-c3ccc(F)cc3)[nH]c3[nH]c(=O)[nH]c(=O)c23)c1O,.,?,-2.2%
COc1ccc(C2C(C(=O)OC(C)C)=C(C)N=c3s/c(=C\c4cccs4)c(=O)n32)cc1 (configuration not stated),-26.8%,-7.2%,-4.3%
Cc1ccc(OCC(=O)Sc2ccc(C)cc2)cc1,-35.2%,17.8µM*,2.4%
CN(C(=O)CSc1nc2ccc(NC(=O)c3ccc(F)cc3)cc2s1)c1ccccc1,.,-1.1%,-1.0%
Cc1ccccc1NC(=O)CCn1nc(-c2ccccc2)c2ccccc2c1=O,.,6.8%,-4.6%
O=C1C=C(NC2=CC3OC(c4ccccc4)OCC3OC2=O)CCC1 (configuration not stated),-13.5%,25.1µM*,-18.1%
Cc1ccc(N2C(N)=C(C#N)C(c3ccsc3)C3=C2CC(C)(C)CC3=O)cc1 (configuration not stated),-17.1%,-13.9%,-4.3%
O=C1CC(N2CCC(c3nc4ccccc4[nH]3)CC2)C(=O)N1c1cccc(F)c1 (configuration not stated),-20.6%,?,-10.9%
CCN1CCN(C(=S)NC(=O)c2cccs2)CC1,-5.2%,42.5%,-5.5%
COc1ccc(C(C)=O)cc1COC(=O)CSC(C)C(=O)Nc1cc(C)on1 (configuration not stated),-13.8%,?,0.0%
SMILES,AmpC no deterg,Sm TGR inh,AmpC detergent
Cc1ccc(N2C(=O)CC(Sc3cccs3)C2=O)cc1 (configuration not stated),-4.1%,7.08µM*,6.3%
COc1ccccc1C(=O)NC(C)c1ccc(-n2ccnc2)cc1 (configuration not stated),1.8%,2.4%,4.6%
C=CCn1c(Cc2c[nH]c3ccccc23)nnc1SCC(=O)NCc1ccccc1,95.9%,-1.4%,?
Cn1c(C(=O)N2CCC(C(=O)NCCc3ccc(S(N)(=O)=O)cc3)CC2)cc2sccc21,.,22.6%,15.9%
O=C(NCCc1ccc(Cl)cc1)C(=O)NCC(c1ccco1)S(=O)(=O)c1cccs1 (configuration not stated),.,39.8µM*,-1.3%
CCc1cccc(NC(=O)CCN2C(=O)c3ccccc3Sc3ncccc32)c1,.,44.7µM*,-2.3%
Cc1ccc(SC2CC(=O)N(c3ccc4c(c3)OCCO4)C2=O)cc1 (configuration not stated),-4.4%[2.29 µM],?,0.0%
Cc1cc2nc(-c3ccccc3)cc(=O)n2[nH]1,-29.4%,-13.0%,-9.0%
NC1=NC(=O)/C(=C/c2ccc(Br)cc2)S1,-10.6%,-0.5%,-4.6%
Oc1ccc(N=Cc2ccc(-c3cccs3)s2)cc1,-35.8%,22.4µM*,-15.1%
COCC(=O)Nc1ccc([N+](=O)[O-])cc1C,-19.9%,-0.7%,-5.6%
O=C(CSc1nnnn1C1CCCCC1)NCc1ccco1,-16.1%,28.2µM*,7.7%
Cc1cc(=O)[nH]c2nnc(SCc3c(F)cccc3Cl)n12,.,-0.1%,-1.9%
CCOc1cc(NC(=S)NCCCN2CCOCC2)c(OCC)cc1NC(=O)c1ccco1,23.5%,35.5µM*,1.9%
COc1ccc(C(=O)N(Cc2ccc(C(C)C)cc2)C2CCS(=O)(=O)C2)cc1 (configuration not stated),.,5.0%,-4.7%
Cc1ccc(NS(=O)(=O)c2ccc(-c3cc(C)no3)cc2)c(C)c1,.,11.8%,-1.1%
C/C(CC(=O)NC1CCCC1)=N\NC(=O)Cc1cccs1,-29.9%,-12.1%,-6.7%
CSc1ccc(CCNC(=O)c2c(C)nn(-c3ccc(F)cc3)c2-n2cccc2)cc1,.,3.5%,18.8%
COc1ccc(N2C(=O)CC(Nc3ccc(C)cc3)C2=O)cc1 (configuration not stated),15.2%,-5.2%,?
COc1ccccc1C(=O)NNC(=O)c1ccc(C)cc1,-9.3%,-1.9%,2.2%
CCCCNC(=O)CSc1nnc(C)c2c(C)n(-c3ccccc3)nc12,.,47.3%,14.7%
CN1C(=O)CC(N2CCC(C(N)=O)(N3CCCCC3)CC2)C1=O (configuration not stated),-43.4%,-1.1%,?
COc1cccc(CN2CCNC(=O)C2CC(=O)N(C)CCC2CCOCC2)c1OC (configuration not stated),49.6%,25.1µM*,3.2%
COC(=O)c1ccccc1NC(=O)C1=CC(c2ccc(C)cc2)=NS(=O)(=O)N1C,.,-0.9%,19.2%
Cc1ccc(C)n1-c1nnc(N2CCCC(C(=O)NCc3ccc(Cl)cc3)C2)s1 (configuration not stated),.,?,-3.6%
Cn1c(=O)c2c(-c3ccccc3)n3c4ccccc4nc(-c4ccccc4)c3c2n(C)c1=O,.,3.6%,17.4%
CCC(C)NC(=O)c1cc2cc(S(=O)(=O)N3CCCCC3)ccc2n1C (configuration not stated),.,-1.8%,-5.8%
Cc1coc2cc3oc(=O)c(CCC(=O)NCc4ccc(Cl)cc4)c(C)c3cc12,.,2.9%,-9.1%
